Assay outcomes as filed in PubChem BioAssay.
Only some compounds are listed: those with a hit (about 19% of all), similar ones and a draw of the others.
IL-1B inflam inh: qHTS for Inhibitors of Inflammasome Signaling: IL-1-beta AlphaLISA Primary Screen | THP-1 LPS/ATP IL-1B secretion, AlphaLISA, 16 h; hits give low values | activity change, % at 57.5 µM | 360,000 tested, 4.7% active; in the data active = activity change below about -50%; inconclusive = mostly about -30% to -49%
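Secreted IL-1B measured by AlphaLISA bead assay after 16 h compound exposure of THP-1 cells; compounds (final up to 57.5 uM) added 1 h before LPS (250 ng/mL) and ATP (1.25 mM) stimulation; lower signal means less secretion.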
TDP1 cell CPT: qHTS for Inhibitors of human tyrosyl-DNA phosphodiesterase 1 (TDP1): qHTS in cells in presence of CPT; 420,000 tested, 12% active; chicken DT40 Tdp1-/-;hTDP1 cells + 20 nM CPT, ATP luminescence, 48 h; Potency, µM (series often up to 46.2 µM), without a hit: top-dose activity change, negative = growth inhibition, actives largely listed as inhibitors; AID 686979, 2013; also: potency is read from the fitted curve at half-maximal effect; nearly all actives have a fitted effect of over 55% in size
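Chicken DT40 Tdp1-/- cells complemented with human TDP1, 400 cells/well, exposed to compounds plus 20 nM camptothecin for at least 48 h at 37 C; viability read as ATP content by CellTiter-Glo luminescence.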
uPA surface inh: qHTS for Inhibitors of Cell Surface uPA Generation | 330,000 tested, 0.31% active | cell surface uPA generation assay, qHTS | Potency, µM (series often up to 38.3 µM), without a hit: at the top dose activity change, negative = inhibition, hits mostly inhibitors | AID 540303, 2011; active = well fitted inhibition curve with a large enough effect; inconclusive = small, poorly fitted or top-dose-only effect; inactive = no such curve, though single readings can be large or run the other way; tested in mouse RAW 264.7 cells; also: potency is read from the fitted curve at half-maximal effect; nearly all actives have a fitted effect of over 55% in size
HT1080 IDH1KD tx: qHTS for induction of synthetic lethality in tumor cells producing 2HG: qHTS for the HT-1080-IDH1KD cell line. 360,000 tested, 2% active. HT-1080 IDH1 knockdown viability, ATP luminescence, 48 h. Potency, µM (titrated, usually from 46.1 µM), without a hit: top-dose activity, negative = toxicity, actives largely listed as cytotoxic;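 also: potency is read from the fitted curve at half-maximal effect; 0% = DMSO wells and -100% = cell-free medium wells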
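HT-1080-IDH1KD cells (IDH1 knocked down), 750/well in RPMI with 5% FBS, treated with compound 48 h at 37 degrees C. Viability by CellTiter-Glo luminescence, normalised to DMSO and no-cell wells; concentration-response curves classed.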
TDP1 cell noCPT: qHTS for Inhibitors of human tyrosyl-DNA phosphodiesterase 1 (TDP1): qHTS in cells in absence of CPT; DT40 Tdp1-/- hTDP1 cells, no CPT, ATP luminescence, 48 h; Potency, µM (doses to about 46.2 µM), for the others: at the top dose activity change, negative = growth inhibition, actives largely listed as inhibitors; 420,000 tested, 15% active; AID 686978, 2013; also: potency is read from the fitted curve at half-maximal effect; nearly all actives have a fitted effect of over 55% in size
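Chicken DT40 Tdp1-/- cells stably complemented with human TDP1 were seeded at 400 cells/well with DMSO in place of 20 nM camptothecin. After compound pinning, cells grew at least 48 hr at 37 °C; viability read by CellTiter-Glo luminescence.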
HT1080-NT tox: qHTS for induction of synthetic lethality in tumor cells producing 2HG: qHTS for the HT-1080-NT fibrosarcoma cell line; AID 686970, 2013; Potency, µM (top dose mostly 46.1 µM), inactives show top-dose activity, negative = less viability, most hits filed as cytotoxic; HT-1080-NT fibrosarcoma viability, CellTiter-Glo ATP luminescence, 48 h; 360,000 tested, 1.6% active;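 also: NT is the 2HG producing partner of a matched IDH1 knockdown line; potency is read from the fitted curve at half-maximal effect; 0% = DMSO-treated cells and -100% = media-only wells without cells; nearly all actives have a fitted effect of over 55% in size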
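A 48-hour cytotoxicity screen used HT-1080-NT cells plated 2 hours before compound delivery. ATP-based CellTiter-Glo luminescence measured viability, normalized to DMSO and no-cell controls.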
An asterisk follows results filed as active; ! = not active in a repeat. Unless noted, calls follow the shape of the dose curve; as a rule, active = well fitted curve in the direction sought with a large enough effect; inconclusive = small, poorly fitted or top-dose-only effect, or another doubt; inactive = no such curve, though single readings can be large; an effect the other way counts as inactive or inconclusive. Unless noted, % is scaled to controls: 0 for no effect and ±100 for the full control effect.

For COc1ccc(CNC(=S)Nc2ccc3nc(N4CCN(C)CC4)cc(C)c3c2)cc1 the results were IL-1B inflam inh -101*, TDP1 cell CPT inconclusive, uPA surface inh 0%, HT1080 IDH1KD tx inconclusive, TDP1 cell noCPT inconclusive and HT1080-NT tox 16µM*.
C[C@H](CO)N1C[C@H](C)[C@@H](CN(C)S(=O)(=O)c2ccccc2F)Oc2ncc(Br)cc2C1=O was read as IL-1B inflam inh 14, TDP1 cell CPT -20%, HT1080 IDH1KD tx 6%, TDP1 cell noCPT -26% and HT1080-NT tox 11%.
`C=CCNCCCCOc1ccc(OCc2ccccc2)cc1` gave IL-1B inflam inh -51*, TDP1 cell CPT inconclusive, uPA surface inh 11µM*, HT1080 IDH1KD tx -1%, TDP1 cell noCPT 23µM* and HT1080-NT tox -19%.
`CCc1nc(C)cn1S(=O)(=O)c1cc(C)c(OC)cc1C` gave IL-1B inflam inh 9, TDP1 cell CPT -28%, uPA surface inh 7%, HT1080 IDH1KD tx -13%, TDP1 cell noCPT inconclusive and HT1080-NT tox 6%.
For CC(C)CCn1c(CN2CCN(c3cccc(Cl)c3)CC2)nc2c1c(=O)n(C)c(=O)n2C the results were IL-1B inflam inh 44, TDP1 cell CPT inconclusive, uPA surface inh -1%, HT1080 IDH1KD tx 2%, TDP1 cell noCPT 23µM* and HT1080-NT tox 18%.
C/C(=N\NC(=O)c1cccc(N/N=C(\C)c2ccncc2)c1)c1ccncc1 was read as IL-1B inflam inh -28, TDP1 cell CPT 21µM*, uPA surface inh -14%, HT1080 IDH1KD tx -1%, TDP1 cell noCPT inconclusive and HT1080-NT tox -1%.
Screening O=C(NCCN1CCOCC1)c1cnn2c(-c3ccccc3)cc(-c3ccccc3)nc12 returned IL-1B inflam inh -55*, TDP1 cell CPT inconclusive, HT1080 IDH1KD tx inconclusive, TDP1 cell noCPT 23µM* and HT1080-NT tox inconclusive.
For CC(=O)c1ccc(NC(=O)N2C3CCC2CC(O)(c2cccnc2)C3)cc1 (configuration not stated) the results were IL-1B inflam inh -1, TDP1 cell CPT 14%, uPA surface inh 1%, HT1080 IDH1KD tx 1%, TDP1 cell noCPT -8% and HT1080-NT tox 2%.
Cc1cc([N+](=O)[O-])ccc1NC(=O)Nc1ccc(F)cc1F was read as IL-1B inflam inh -82*, TDP1 cell CPT 5.2µM*, HT1080 IDH1KD tx 14%, TDP1 cell noCPT 4.6µM* and HT1080-NT tox 16%.
`CCOCCCNC(=O)C1CCN(c2nc3ccc(C)cc3[nH]2)CC1` gave TDP1 cell CPT 0% and TDP1 cell noCPT 1%.
O=[N+]([O-])c1ccc(Cl)c(-c2ccc(/C=N/n3cnnc3)o2)c1 was read as IL-1B inflam inh -26, TDP1 cell CPT 3%, uPA surface inh -2%, HT1080 IDH1KD tx 6%, TDP1 cell noCPT -20% and HT1080-NT tox -3%.
`O=[N+]([O-])c1cc(Cl)cc(/C=N/Nc2nc3ccccc3s2)c1O` gave IL-1B inflam inh 33, TDP1 cell CPT 0.33µM*, uPA surface inh 9%, HT1080 IDH1KD tx 18µM*, TDP1 cell noCPT 0.92µM* and HT1080-NT tox 21µM*.
`Cc1nc2cc(-c3ccccc3)nn2c(C)c1CCC(=O)NCc1cccc(Cl)c1` gave TDP1 cell CPT 26µM* and TDP1 cell noCPT inconclusive.
